Publication PMC11006913
Where a chain is given by its changes, count along the chain named.

Experiments:
Experiment in all cases: PBM; 200 nM protein, PBS
Settings in all cases: dsDNA, one strand shown
ALX4 [1] = target: ALX4 (Homo sapiens, UniProt Q9H161 200-286)
ALX4 [2] = target: ALX4 (Homo sapiens, UniProt Q9H161 200-286, Q225E)
PRRX1 = PRRX1 (Homo sapiens, UniProt P54821 80-166)
CRX [3] = target: CRX (Homo sapiens, UniProt O43186 26-111)
CRX [4] = target: CRX (Homo sapiens, UniProt O43186 26-111, E42D)
CRX [5] = target: CRX (Homo sapiens, UniProt O43186 26-111, R41L)
HOXA4 = HOXA4 (Homo sapiens, UniProt Q00056 201-287, W262F)
HESX1 [6] = target: HESX1 (Homo sapiens, UniProt Q9UBX0 95-180, R109Q)
HESX1 [7] = target: HESX1 (Homo sapiens, UniProt Q9UBX0 95-180, P111T)
PAX4 [8] = target: T1, PAX4 (Homo sapiens, UniProt O43316 9-242, R200K)
T1 sequence: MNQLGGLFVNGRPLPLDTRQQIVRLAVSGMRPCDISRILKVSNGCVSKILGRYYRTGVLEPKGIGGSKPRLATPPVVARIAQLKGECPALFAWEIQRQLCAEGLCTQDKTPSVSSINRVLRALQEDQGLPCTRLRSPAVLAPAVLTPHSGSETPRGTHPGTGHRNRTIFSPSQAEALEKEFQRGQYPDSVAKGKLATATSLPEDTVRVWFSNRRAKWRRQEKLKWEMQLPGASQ

PAX4 [9] = target: T2, PAX4 (Homo sapiens, UniProt O43316 9-242, F177V)
T2 sequence: T1 sequence with F169V, K192R

PAX4 [10] = target: T3, PAX4 (Homo sapiens, UniProt O43316 9-242, F177Y)
T3 sequence: T1 sequence with F169Y, K192R

ALX3 [11] = target: ALX3 (Homo sapiens, UniProt O95076 139-225, N203Q)
ALX3 [12] = target: ALX3 (Homo sapiens, UniProt O95076 139-225)
VAX1 [13] = target: VAX1 (Homo sapiens, UniProt Q5SQQ9 86-172)
ALX3 [14] = target: ALX3 (Homo sapiens, UniProt O95076 139-225, L168Q)
ALX3 [15] = target: ALX3 (Homo sapiens, UniProt O95076 139-225, L168V)
VAX1 [16] = target: VAX1 (Homo sapiens, UniProt Q5SQQ9 86-172, T142I)
ALX3 [17] = target: ALX3 (Homo sapiens, UniProt O95076 139-225, N203S)
HOXB9 = HOXB9 (Homo sapiens, UniProt P17482 171-250, T197M)
Sequence of HOXB9 (P17482 171-250 T197M): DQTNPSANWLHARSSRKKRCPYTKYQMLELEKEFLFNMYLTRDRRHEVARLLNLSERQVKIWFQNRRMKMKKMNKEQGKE

Sequence of ALX4 (Homo sapiens, UniProt Q9H161 200-286) (Q9H161 200-286): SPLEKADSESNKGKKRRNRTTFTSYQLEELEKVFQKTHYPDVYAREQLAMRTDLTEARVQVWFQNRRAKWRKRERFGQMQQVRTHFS
Sequence of ALX3 (Homo sapiens, UniProt O95076 139-225, L168V) (O95076 139-225 L168V): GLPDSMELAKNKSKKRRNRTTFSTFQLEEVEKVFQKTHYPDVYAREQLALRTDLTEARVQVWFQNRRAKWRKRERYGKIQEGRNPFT
Sequence of ALX3 (Homo sapiens, UniProt O95076 139-225, N203Q) (O95076 139-225 N203Q): as the sequence (O95076 139-225 L168V) above, with V30L, N65Q counted along it
Sequence of ALX3 (Homo sapiens, UniProt O95076 139-225, L168Q) (O95076 139-225 L168Q): as the sequence (O95076 139-225 L168V) above, with V30Q counted along it
Sequence of ALX4 (Homo sapiens, UniProt Q9H161 200-286, Q225E) (Q9H161 200-286 Q225E): as the sequence (Q9H161 200-286) above, with Q26E counted along it
Sequence of VAX1 (Homo sapiens, UniProt Q5SQQ9 86-172, T142I) (Q5SQQ9 86-172 T142I): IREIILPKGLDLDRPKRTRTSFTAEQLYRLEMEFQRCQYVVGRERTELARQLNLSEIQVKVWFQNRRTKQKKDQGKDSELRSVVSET
Sequence of VAX1 (Homo sapiens, UniProt Q5SQQ9 86-172) (Q5SQQ9 86-172): as the sequence (Q5SQQ9 86-172 T142I) above, with I57T counted along it
Sequence of ALX3 (Homo sapiens, UniProt O95076 139-225, N203S) (O95076 139-225 N203S): as the sequence (O95076 139-225 L168V) above, with V30L, N65S counted along it
Sequence of PRRX1 (P54821 80-166): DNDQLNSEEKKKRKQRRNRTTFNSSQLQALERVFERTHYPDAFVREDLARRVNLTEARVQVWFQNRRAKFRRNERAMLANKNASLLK
Sequence of ALX3 (Homo sapiens, UniProt O95076 139-225) (O95076 139-225): as the sequence (O95076 139-225 L168V) above, with V30L counted along it
Sequence of HOXA4 (Q00056 201-287 W262F): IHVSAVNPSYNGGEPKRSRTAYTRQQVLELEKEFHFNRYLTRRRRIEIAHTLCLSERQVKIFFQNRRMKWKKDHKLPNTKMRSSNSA
Sequence of CRX (Homo sapiens, UniProt O43186 26-111, R41L) (O43186 26-111 R41L): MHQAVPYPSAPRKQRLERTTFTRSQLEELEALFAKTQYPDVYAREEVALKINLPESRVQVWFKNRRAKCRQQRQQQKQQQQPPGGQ
Sequence of CRX (Homo sapiens, UniProt O43186 26-111) (O43186 26-111): as the sequence (O43186 26-111 R41L) above, with L16R counted along it
Sequence of HESX1 (Homo sapiens, UniProt Q9UBX0 95-180, R109Q) (Q9UBX0 95-180 R109Q): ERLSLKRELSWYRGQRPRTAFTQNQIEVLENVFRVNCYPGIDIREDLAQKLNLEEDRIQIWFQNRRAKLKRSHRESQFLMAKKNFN
Sequence of CRX (Homo sapiens, UniProt O43186 26-111, E42D) (O43186 26-111 E42D): as the sequence (O43186 26-111 R41L) above, with L16R, E17D counted along it
Sequence of HESX1 (Homo sapiens, UniProt Q9UBX0 95-180, P111T) (Q9UBX0 95-180 P111T): as the sequence (Q9UBX0 95-180 R109Q) above, with Q15R, P17T counted along it

Sequence: CCCGGCGG
- binding signal (ALX4 [1]): 7.89 upbm affinity estimate (log intensity, higher = more binding, comparable within an allelic series)
- binding signal (ALX4 [2]): 8.11 upbm affinity estimate (log intensity, higher = more binding, comparable within an allelic series)

Sequence: CACGCGTG
- binding signal (PRRX1): 9.41 upbm affinity estimate (log intensity, higher = more binding, comparable within an allelic series)

Sequence: ACGCGCAG
- binding signal (PRRX1): 9.2 upbm affinity estimate (log intensity, higher = more binding, comparable within an allelic series)

Sequence: CGAACGCC
- binding signal (CRX [3]): 7.92 upbm affinity estimate (log intensity, higher = more binding, comparable within an allelic series)
- binding signal (CRX [4]): 8.15 upbm affinity estimate (log intensity, higher = more binding, comparable within an allelic series)
- binding signal (CRX [5]): 8.11 upbm affinity estimate (log intensity, higher = more binding, comparable within an allelic series)

Sequence: CGGACCCG
- binding signal (CRX [3]): 8.38 upbm affinity estimate (log intensity, higher = more binding, comparable within an allelic series)
- binding signal (CRX [4]): 8.29 upbm affinity estimate (log intensity, higher = more binding, comparable within an allelic series)
- binding signal (CRX [5]): 8.36 upbm affinity estimate (log intensity, higher = more binding, comparable within an allelic series)

Sequence: CCGGAGCC
- binding signal (HOXA4): 9.84 upbm affinity estimate (log intensity, higher = more binding, comparable within an allelic series)

Sequence: CTTCCGTC
- binding signal (HESX1 [6]): 6.56 upbm affinity estimate (log intensity, higher = more binding, comparable within an allelic series)
- binding signal (HESX1 [7]): 6.55 upbm affinity estimate (log intensity, higher = more binding, comparable within an allelic series)

Sequence: ACCCGGGC
- binding signal (PAX4 [8]): 9.17 upbm affinity estimate (log intensity, higher = more binding, comparable within an allelic series)
- binding signal (PAX4 [9]): 9.22 upbm affinity estimate (log intensity, higher = more binding, comparable within an allelic series)
- binding signal (PAX4 [10]): 9.24 upbm affinity estimate (log intensity, higher = more binding, comparable within an allelic series)

Sequence: CTAATTGC
- binding signal (ALX4 [1]): 13.6 upbm affinity estimate (log intensity, higher = more binding, comparable within an allelic series)
- binding signal (ALX4 [2]): 12.8 upbm affinity estimate (log intensity, higher = more binding, comparable within an allelic series)
- binding signal (ALX3 [11]): 8.22 upbm affinity estimate (log intensity, higher = more binding, comparable within an allelic series)
- binding signal (ALX3 [12]): 12.3 upbm affinity estimate (log intensity, higher = more binding, comparable within an allelic series)
- binding signal (HESX1 [6]): 8.98 upbm affinity estimate (log intensity, higher = more binding, comparable within an allelic series)
- binding signal (VAX1 [13]): 13 upbm affinity estimate (log intensity, higher = more binding, comparable within an allelic series)
- binding signal (ALX3 [14]): 10.3 upbm affinity estimate (log intensity, higher = more binding, comparable within an allelic series)
- binding signal (HESX1 [7]): 10.9 upbm affinity estimate (log intensity, higher = more binding, comparable within an allelic series)
- binding signal (ALX3 [15]): 9.7 upbm affinity estimate (log intensity, higher = more binding, comparable within an allelic series)
- binding signal (VAX1 [16]): 12.9 upbm affinity estimate (log intensity, higher = more binding, comparable within an allelic series)
- binding signal (HOXA4): 11.4 upbm affinity estimate (log intensity, higher = more binding, comparable within an allelic series)
- binding signal (ALX3 [17]): 8.29 upbm affinity estimate (log intensity, higher = more binding, comparable within an allelic series)

Sequence: CACGGGCC
- binding signal (ALX3 [11]): 7.64 upbm affinity estimate (log intensity, higher = more binding, comparable within an allelic series)
- binding signal (ALX3 [12]): 7.66 upbm affinity estimate (log intensity, higher = more binding, comparable within an allelic series)
- binding signal (ALX3 [14]): 7.64 upbm affinity estimate (log intensity, higher = more binding, comparable within an allelic series)
- binding signal (ALX3 [15]): 7.58 upbm affinity estimate (log intensity, higher = more binding, comparable within an allelic series)
- binding signal (ALX3 [17]): 7.68 upbm affinity estimate (log intensity, higher = more binding, comparable within an allelic series)

Sequence: CCGGTGGC
- binding signal (VAX1 [13]): 7.31 upbm affinity estimate (log intensity, higher = more binding, comparable within an allelic series)
- binding signal (VAX1 [16]): 7.45 upbm affinity estimate (log intensity, higher = more binding, comparable within an allelic series)

Sequence: CGTGCACG
- binding signal (HOXB9): 8.83 upbm affinity estimate (log intensity, higher = more binding, comparable within an allelic series)
- binding signal (PRRX1): 9.56 upbm affinity estimate (log intensity, higher = more binding, comparable within an allelic series)

Sequence: CATGCGCC
- binding signal (HOXB9): 8.7 upbm affinity estimate (log intensity, higher = more binding, comparable within an allelic series)

Sequence: CCAGCCAG
- binding signal (HOXB9): 8.47 upbm affinity estimate (log intensity, higher = more binding, comparable within an allelic series)

Sequence: GCGACGCC
- binding signal (VAX1 [13]): 7.12 upbm affinity estimate (log intensity, higher = more binding, comparable within an allelic series)
- binding signal (VAX1 [16]): 7.24 upbm affinity estimate (log intensity, higher = more binding, comparable within an allelic series)

Sequence: CGGTCGGC
- binding signal (ALX4 [1]): 8.27 upbm affinity estimate (log intensity, higher = more binding, comparable within an allelic series)
- binding signal (ALX4 [2]): 7.99 upbm affinity estimate (log intensity, higher = more binding, comparable within an allelic series)
- binding signal (ALX3 [11]): 7.66 upbm affinity estimate (log intensity, higher = more binding, comparable within an allelic series)
- binding signal (ALX3 [12]): 7.68 upbm affinity estimate (log intensity, higher = more binding, comparable within an allelic series)
- binding signal (ALX3 [14]): 7.79 upbm affinity estimate (log intensity, higher = more binding, comparable within an allelic series)
- binding signal (ALX3 [15]): 7.75 upbm affinity estimate (log intensity, higher = more binding, comparable within an allelic series)
- binding signal (ALX3 [17]): 7.69 upbm affinity estimate (log intensity, higher = more binding, comparable within an allelic series)

Sequence: AGCCGACA
- binding signal (PRRX1): 9.49 upbm affinity estimate (log intensity, higher = more binding, comparable within an allelic series)
